Among all 5,500 compounds or so, about 2,000 (36%) were called active. Inconclusive results (about 18%) are left out. Rule as the data show it: active = normalized growth mostly below about 0.91 (no sharp cut-off); inconclusive = no clear call, values can overlap the other calls; inactive = mostly above about 0.92. The list shows a part of the results.
Assay: chemical genetic growth profiling, strain panel (AID 1159580);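 also: tested at 20 µM; growth read once vehicle control cultures reached saturation at 30 °C; 1 = growth at the plate median or of vehicle wells; lower values mean less growth of the strain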
Conditions: S. cerevisiae deletion strains, growth OD

Measured: normalized growth

CCC(C)C(=O)O[C@H]1C[C@H](O)C=C2C=C[C@H](C)[C@H](CC[C@@H](O)C[C@@H](O)CC(=O)O)C21 (stereo not given in full)
inactive: locus YAL021C, strain ccr4, hits give low values 1.02 | locus YAL026C, strain drs2, hits give low values 1.03 | locus YAL030W, strain snc1, hits give low values 1 | locus YBL061C, strain skt5, hits give low values 1.01 | locus YBR009C, strain hhf1, hits give low values 0.966 | locus YBR023C, strain chs3, hits give low values 1.02 | locus YBR171W, strain sec66, hits give low values 1 | locus YBR231C, strain swc5, hits give low values 0.976 | locus YBR279W, strain paf1, hits give low values 1.02 | locus YCL011C, strain gbp2, hits give low values 1.02 | locus YCL016C, strain dcc1, hits give low values 1.03 | locus YCL061C, strain MRC1, hits give low values 1.01 | locus YCL069W, strain vba3, hits give low values 1.01 | locus YCR088W, strain abp1, hits give low values 1 | locus YDL005C, strain med2, hits give low values 1.03 | locus YDL040C, strain nat1, hits give low values 0.993 | locus YDR001C, strain nth1, hits give low values 1.01 | locus YDR069C, strain doa4, hits give low values 1.01 | locus YDR159W, strain sac3, hits give low values 0.937 | locus YDR195W, strain ref2 0.952 | locus YDR297W, strain sur2, hits give low values 1.01 | locus YDR334W, strain swr1, hits give low values 0.994 | locus YDR335W, strain msn5, hits give low values 1.02 | locus YDR392W, strain spt3, hits give low values 0.987 | locus YEL003W, strain gim4, hits give low values 1.02 | locus YEL037C, strain rad23, hits give low values 1.02 | locus YEL061C, strain CIN8 (second series), hits give low values 0.986 | locus YER015W, strain faa2, hits give low values 1 | locus YER016W, strain bim1, hits give low values 1.06 | locus YER111C, strain swi4, hits give low values 1.02 | locus YER155C, strain BEM2 (second series), hits give low values 1.02 | locus YFR010W, strain ubp6, hits give low values 0.995 | locus YGL167C, strain pmr1, hits give low values 1 | locus YGL173C, strain kem1, hits give low values 1.02 | locus YGL227W, strain vid30, hits give low values 1 | locus YGL240W, strain doc1, hits give low values 1.04 | locus YGL253W, strain hxk2, hits give low values 1.02 | locus YHR013C, strain ard1, hits give low values 1.02 | locus YHR027C, strain rpn1, hits give low values 1.01 | locus YHR030C, strain SLT2, hits give low values 0.977 | locus YHR079C, strain IRE1, hits give low values 0.975 | locus YHR142W, strain chs7, hits give low values 1.02 | locus YJL092W, strain hpr5, hits give low values 1.01 | locus YJL095W, strain BCK1 (second series), hits give low values 1.02 | locus YJL095W, strain BCK1, hits give low values 0.965 | locus YJL115W, strain asf1, hits give low values 1.01 | locus YJL129C, strain trk1, hits give low values 1.02 | locus YJL154C, strain vps35, hits give low values 1.01 | locus YJL164C, strain tpk1, hits give low values 1.01 | locus YJL166W, strain qcr8, hits give low values 0.992 | locus YJL187C, strain SWE1, hits give low values 1.01 | locus YJR066W, strain TOR1, hits give low values 0.907 | locus YKL160W, strain elf1, hits give low values 1.05 | locus YKR026C, strain gcn3, hits give low values 0.99 | locus YKR091W, strain srl3, hits give low values 1 | locus YLL001W, strain dnm1, hits give low values 0.961 | locus YLL026W, hits give low values 1 | locus YLL041C, strain sdh2, hits give low values 0.991 | locus YLR027C, strain aat2, hits give low values 1 | locus YLR113W, strain HOG1, hits give low values 1 | locus YLR221C, strain rsa3, hits give low values 0.998 | locus YLR258W, strain gsy2, hits give low values 1.03 | locus YLR262C, strain YPT6 (second series), hits give low values 1.12 | locus YLR320W, strain mms22, hits give low values 0.963 | locus YLR342W, strain FKS1, hits give low values 1.02 | locus YLR357W, strain rsc2, hits give low values 1 | locus YLR370C, strain arc18, hits give low values 1.02 | locus YLR384C, strain iki3, hits give low values 0.991 | locus YML120C, strain ndi1, hits give low values 1.02 | locus YMR058W, strain fet3, hits give low values 1.01 | locus YMR125W, strain sto1, hits give low values 1.04 | locus YMR129W, hits give low values 1 | locus YMR205C, strain PFK2, hits give low values 0.972 | locus YMR231W, strain pep5, hits give low values 1 | locus YNL071W, strain lat1, hits give low values 1 | locus YNL183C, strain NPR1, hits give low values 0.902 | locus YNL209W, strain ssb2, hits give low values 1.01 | locus YNL248C, strain rpa49, hits give low values 1.03 | locus YNL322C, strain KRE1 (second series), hits give low values 1.06 | locus YNR049C, strain mso1, hits give low values 1.01 | locus YOR001W, strain rrp6, hits give low values 0.992 | locus YOR070C, strain gyp1, hits give low values 1 | locus YOR080W, strain dia2, hits give low values 0.999 | locus YOR083W, strain WHI5, hits give low values 1.01 | locus YOR106W, strain vam3, hits give low values 1.04 | locus YOR231W, strain MKK1, hits give low values 0.954 | locus YOR265W, strain rbl2, hits give low values 1 | locus YOR270C, strain vph1, hits give low values 0.946 | locus YOR290C, strain snf2, hits give low values 1.05 | locus YPL051W, strain arl3, hits give low values 1.06 | locus YPL078C, strain atp4, hits give low values 1.05 | locus YPL106C, strain sse1, hits give low values 1.02 | locus YPL240C, strain hsp82, hits give low values 1.01 | locus YPL256C, strain CLN2, hits give low values 1.01
active: locus YDR137W, strain rgp1, hits give low values 1.3 [resistant]

Reference: PubChem BioAssay AID1159580 (chemical genetic matrix, 2015)
